Several values for one entry are separate records, joined by “and”; a condition that tells them apart may be missing. Equal values may be shown once. Out of some 220,000 compounds screened, about 2,000 (0.91%) were called active. Inconclusive results (about 2%) are left out. Cut-off read from the data, not from the text of the source: inconclusive = inhibition above about 80% without an active follow-up result; inactive = below that; test concentration not stated here. The list is a sample of the results. Entries with a potency or affinity are not part of this list.

The assay in a line: M. tuberculosis H37Rv growth inhibitors, H37Rv strain (AID 1626).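 Note: bacteria incubated seven days before Alamar blue readout; 0% = bacteria only wells and 100% = bacteria with antibiotic wells.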 Particulars: stronger effect = higher value, concentration not given here.
Take `COc1ccc(NC(=O)C(NC(=O)CNC(C)=O)c2ccc(C)cc2)cc1` (centres undefined): the inhibition was -6.91% (inactive). On to `O=C(CCN1C(=O)c2ccccc2C1=O)NC(=S)Nc1ccccc1Cl`, for which the inhibition is 9.27% (inactive). Regarding `Oc1[nH]c2ccccc2c1C=Nc1ccc2c(c1)OCCO2`, the inhibition is 6.37% (inactive). Turning to `O=C(NCCCn1ccnc1)c1cc2nc(-c3ccc(Br)cc3)cc(C(F)(F)F)n2n1`, the inhibition is 6.06% (inactive). Turning to `O=C(NCCCn1ccnc1)c1nn2c(C(F)(F)F)cc(-c3ccccc3)nc2c1Cl`, the inhibition was -4.76% (inactive). Regarding `O=C(O)COCC(=O)Nc1ccccc1-c1ccccc1`, the inhibition is -0.81% (inactive). To `COc1ccc(CN(C)Cc2nc3scc(-c4ccccc4)c3c(=O)[nH]2)cc1OC` belongs 3.92% (inactive). Regarding `CCOC(=O)N1CCN(c2ccc(Cl)c(Cl)c2)CC1`, the inhibition was 6.01% (inactive). Regarding `COC(=O)N1CCN(c2ccc(Cl)c(Cl)c2)CC1`, the inhibition is -4.81% (inactive).

In the case of `O=S1(=O)CCN(CCc2c[nH]c3ccccc23)CC1`, the inhibition was 3.01% (inactive). In the case of `N#Cc1ccc(C(=O)Nc2nnc(-c3ccccn3)o2)cc1`, the inhibition was 1.74% (inactive). Turning to `O=C(Nc1nnc(-c2ccncc2)o1)c1cccc(N2C(=O)CCC2=O)c1`, the inhibition was -4.89% (inactive). To `COC(=O)c1ccc(C(=O)Nc2nnc(-c3cccnc3)o2)cc1` belongs -5.5% (inactive). As for `CC(=O)Nc1nnc(-c2ccccn2)o1`, the inhibition is -3.3% (inactive). For `O=C(CCc1ccccc1)Nc1nnc(-c2ccccn2)o1`, the inhibition was -4.88% (inactive). Take `CCC(=O)Nc1nnc(-c2ccccn2)o1`: the inhibition is 5.88% (inactive). With `Cc1nnsc1C(=O)N(Cc1ccccc1)C(C)C`, the inhibition was -4.27% (inactive). As to `Cc1ccc(CNC(=O)C2CC(c3cccc(F)c3)=NO2)cc1` (centres undefined), the inhibition is 9.15% (inactive).

As to `OC(C#CCN1CCOCC1)(c1ccccc1)C1CCCC1` (centres undefined), the inhibition was 2.94% (inactive). For `Cc1ccc(C(=O)CSc2nnc(COc3cccc(C)c3)o2)cc1` the value was -2.67% (inactive). As for `Cc1ccc(C(=O)CSc2nnc(COc3cc(C)cc(C)c3)o2)cc1`, the inhibition is -3.69% (inactive). Regarding `Cc1cc(C)nc(SCc2nnc(SCC(=O)OC3CCCCC3)o2)n1`, the inhibition is 48.1% (inactive). To `CC1CCCCC1NC(=O)CSc1nnc(COc2ccccc2Cl)o1` (centres undefined) belongs -2.14% (inactive); to `O=C(CSc1nnc(COc2ccccc2Cl)o1)NC(=O)NC1CCCC1`, 5.08% (inactive).

Consider `CCOC(=O)CSc1nnc(COc2cccc(C)c2)o1`, for which the inhibition is -4.7% (inactive). As to `CCn1cc(C(=O)OCC(=O)Nc2c(C)cccc2C)c(=O)c2ccc(C)nc21`, the inhibition is 0.89% (inactive). For `Cc1ccccc1CSCCNC(=O)CCSc1ccccc1`, the inhibition is -2.07% (inactive). For `CCOC(=O)c1ccc(NC(=O)CSc2nnc(COc3ccccc3OC)n2CC)cc1` the value was 6.35% (inactive); for `CCc1cccc(CC)c1NC(=O)c1ccccc1CCc1ccccc1`, 2.03% (inactive); for `COC(c1ccccc1)c1nnc(CCC(=O)N(C)CCc2ccccc2)o1` (centres undefined), -1.5% (inactive).

`O=C(CCn1cnc2ccccc2c1=O)Nc1nc(-c2ccc(Br)cc2)cs1`: the inhibition was -1.09% (inactive).

Regarding `COc1ccc(/C=C2/N=C(SCC(=O)Nc3cc(C)on3)N(c3ccccc3)C2=O)cc1`, the inhibition was 2.4% (inactive). To `C=CCn1c(CNC(=O)c2ccccc2C)nnc1SCC(=O)NC1CCCC1` belongs -7.41% (inactive); to `CN1CCN(C2=Cc3ccccc3Sc3cc(F)c(F)cc32)CC1`, 11.1% (inactive); to `CN1CCN(CCCN2c3ccccc3Sc3ccc(Cl)cc32)CC1`, -5.97% (inactive) and 68.2% (inactive) and 79.9% (inactive). To `CN1CCN(C2=Cc3ccccc3Sc3cc(F)ccc32)CC1` belongs 2.61% (inactive); to `CN1CCN(c2ccc(F)cc2N)CC1`, 0.4% (inactive). Turning to `CCc1ccc(CCC(=O)Nc2nnc(CC)s2)o1`, the inhibition was 7.07% (inactive). On to `COc1ccc(CNc2nc3nc(C)c(Cl)c(C)n3n2)cc1`, for which the inhibition was -2.45% (inactive). In the case of `O=S(=O)(c1ccc2c(c1)OCCCO2)N1CCNCC1`, the inhibition is -0.23% (inactive). With `O=C(c1ccc2c(c1)OCCO2)N1CCCC(CNS(=O)(=O)c2cccs2)C1` (centres undefined), the inhibition was 4.35% (inactive). To `Cc1[nH]c2ccccc2c1SCCNC(=O)c1ccc(Br)o1` belongs -0.07% (inactive); to `CCC(=O)Nc1cccc(NC(=O)c2ccc(C)c([N+](=O)[O-])c2)c1`, 15.4% (inactive); to `CC(=O)OCCNC(=O)c1cc2ccccc2oc1=O`, -6.56% (inactive). Consider `CN(C)CCNC(=O)c1cc2ccccc2oc1=O`, for which the inhibition was 2.99% (inactive). In the case of `CCC1(CC)C(=O)N(C)C(=O)NC1=Nc1ccc(OC)cc1`, the inhibition is -7.12% (inactive). On to `O=S(=O)(Nc1nccs1)c1ccc(F)cc1`, for which the inhibition was -3.51% (inactive). To `NS(=O)(=O)c1ccc(N=C2C(=O)Nc3ccccc32)cc1` belongs -2.66% (inactive); to `O=[N+]([O-])c1ccccc1S(=O)(=O)NCc1ccco1`, 9.2% (inactive); to `Cc1ccc2cc(CN(CC3CCCO3)C(=S)NCc3ccco3)c(=O)[nH]c2c1` (centres undefined), 1.74% (inactive). Regarding `CC1=CC(=O)N(c2cccc(C(F)(F)F)c2)C1c1ccc(Cl)cc1` (centres undefined), the inhibition was 5.08% (inactive).

`Cc1nc([N+](=O)[O-])c(Br)n1CC(=O)c1ccc(F)cc1`: the inhibition is 52.5% (inactive). In the case of `Cc1nc([N+](=O)[O-])c(Br)n1CC(=O)c1ccc(Br)cc1`, the inhibition was 18.9% (inactive). For `Cc1nc([N+](=O)[O-])c(Br)n1Cc1ccccc1` the value was 28.8% (inactive); for `Cc1nc([N+](=O)[O-])c(Br)n1CC(=O)c1ccccc1`, 37% (inactive); for `CCN(c1ccccc1)S(=O)(=O)c1ccc(Cl)c(NC(=O)CSc2nncs2)c1`, 6.07% (inactive). `CCCCCCCCc1nc(SCC(C)=O)n[nH]1`: the inhibition is 8.52% (inactive).

Regarding `O=C(CS(=O)(=O)c1cccc(Cl)c1)Nc1ccccc1Cl`, the inhibition was -9.41% (inactive). `CC(C)(C)c1cnnn1-c1ccc(/C=N/Nc2ccc([N+](=O)[O-])cc2)cc1`: the inhibition is -0.06% (inactive). To `O=C(NCCN1CCN(c2ccccc2)CC1)c1cccn2c(=O)c3cc(Cl)ccc3nc12` belongs 8.3% (inactive).

As to `Cc1ccc(O)c(N=Cc2sc3ccccc3c2Cl)c1`, the inhibition is 11.1% (inactive). To `O=[N+]([O-])c1ccc(O)c(N=Cc2sc3ccccc3c2O)c1` belongs 5.55% (inactive); to `CCCc1ccc(NS(=O)(=O)c2c(C)oc(C)c2C(=O)OC)cc1`, 3.72% (inactive); to `CN1CCN(C(=S)c2cn(Cc3cccc(F)c3)c3ccccc23)CC1`, 2.92% (inactive). For `COc1ccc(C)cc1S(=O)(=O)N1CCN(c2cccc(C(F)(F)F)c2)CC1`, the inhibition was -1.59% (inactive). For `CCC1C(c2ccccc2)N(C)C(c2ccccc2)CC1(O)c1ccccc1` (centres undefined) the value was 51.8% (inactive). As to `CC1/C(=N/O)CC(c2ccccc2)N(C)C1c1ccccc1` (centres undefined), the inhibition was -3.61% (inactive). Turning to `O=C(Nc1ccc(O)cc1C(=O)O)c1cccc(Br)c1`, the inhibition was 0.45% (inactive). On to `COc1cnc(-c2ccccn2)nc1Oc1ccc(Cl)cc1`, for which the inhibition is 71.9% (inactive). Regarding `Fc1ccc(Oc2ncccn2)c(F)c1`, the inhibition was 0.19% (inactive).

Regarding `COc1cnc(-c2ccccn2)nc1Oc1ccccc1Cl`, the inhibition was -2.44% (inactive). For `Nc1cccnc1Oc1ccc(F)cc1F`, the inhibition is -4.1% (inactive). `C#CCOCCOCCOCCNc1nc(N2CCN(C(=O)[C@H](CCC(=O)O)n3cc(C(N)[C@H](C)CC)nn3)CC2)nc(N2CCN(C(=O)[C@H](Cc3ccc(O)cc3)n3cc(C(N)[C@H](C)CC)nn3)CC2)n1` (some centres undefined): the inhibition was 0.56% (inactive). Turning to `Cc1ccc(NC2=C/C(=N/S(=O)(=O)c3cccs3)c3ccccc3C2=O)cc1C`, the inhibition was 0.28% (inactive).

As to `O=C1C(Nc2ccccc2)=C/C(=N/S(=O)(=O)c2cccs2)c2ccccc21`, the inhibition is 76.6% (inactive). To `Cc1cccc(NC2=C/C(=N/S(=O)(=O)c3cccs3)c3ccccc3C2=O)c1` belongs 1.87% (inactive); to `Cc1ccccc1NC1=C/C(=N\S(=O)(=O)c2cccs2)c2ccccc2C1=O`, 61.1% (inactive). For `CC(=O)Nc1ccc(S(=O)(=O)NC(C)C(=O)NCCc2ccc(F)cc2)cc1` (centres undefined), the inhibition was 1.81% (inactive). Take `O=C(COCC(=O)NCc1ccccc1)NCc1ccccc1`: the inhibition is -4.59% (inactive). Turning to `CCN(CC)S(=O)(=O)c1cc(F)ccc1OC`, the inhibition was -2.44% (inactive). Regarding `CCn1nnc2c(=O)oc3ccccc3c21`, the inhibition is 13.4% (inactive). With `CC(C)n1nnc2c(=O)oc3ccccc3c21`, the inhibition was 11.1% (inactive). To `COc1cc2c(cc1OC)C(c1cc([N+](=O)[O-])ccc1O)NCC2` (centres undefined) belongs -9.49% (inactive); to `CC(=O)c1cccc(NC(=O)N2CCc3ccccc3C2)c1`, -10.8% (inactive); to `COCCOC(=O)C1=C(N)OC2=C(C(=O)CC(C)(C)C2)C1c1ccncc1` (centres undefined), -0.69% (inactive).

On to `O=C1NN(c2ccc(Cl)c(Cl)c2)C(=O)/C1=C/c1cccc(OC(=O)c2cccs2)c1`, for which the inhibition is 34.2% (inactive).

Take `Cc1ccc(N2C(=O)NC(=O)/C(=C/c3ccc(OC(=O)c4cccs4)cc3)C2=O)cc1`: the inhibition is 4.29% (inactive).

Turning to `COc1c(Cl)cc(Cl)cc1C(=O)Nc1ccccc1N1CCN(C(C)=O)CC1`, the inhibition was 1.59% (inactive).

As for `CCOC(=O)c1[nH]cnc1C(=O)Nc1ccccc1OC`, the inhibition is -3.28% (inactive). Take `O=C(Cn1nnc(-c2ccc(Cl)cc2)n1)NCC1CCCCC1`: the inhibition was 3.64% (inactive). For `CCC1CCCCN1CC(=O)Nc1cc(OC)c(OC)cc1C#N` (centres undefined) the value was -5.44% (inactive).

For `O=C(CC1SCCNC1=O)Nc1cccc([N+](=O)[O-])c1` (centres undefined), the inhibition was -1.32% (inactive).

With `Oc1ccc(Br)cc1C=Nc1ccc(Cl)cc1`, the inhibition is 3.2% (inactive). As to `Oc1ccc(Cl)cc1C=Nc1ccc(Br)cc1`, the inhibition is -2.18% (inactive). Take `COCC(C)NC(=O)c1oc2c(c1C)C1(CCC2)SCCS1` (centres undefined): the inhibition was 5.96% (inactive). For `COc1ccc(C2(O)CC3CCC(C2)N3c2nc(C)cc(C)c2C#N)cc1` (centres undefined), the inhibition is -5.82% (inactive). As for `Cc1cc(N2CCN(c3ccc(F)cc3)CC2)nc(-c2ccccc2)n1`, the inhibition is 4.82% (inactive). Turning to `Cc1cc(N2CCCC2)nc(N2C3CCC2CC(O)(c2ccc(F)cc2)C3)n1` (centres undefined), the inhibition is 0.78% (inactive).

On to `COc1ccc(NC(=O)C2CCN(c3cc(C)nc(-c4ccccc4)n3)CC2)cc1`, for which the inhibition is 11.4% (inactive).

The term inhibition denotes the change of the read-out against control, counted positive when it falls.

Values taken from PubChem BioAssay AID1626 (SRMLSC, 2009).
